# According to PubChem BioAssay:
# “And” between values parts separate entries of the source, which are not always exact repeats. Equal values may be shown once. The source made the active and inactive calls. Rule as the data show it, unless noted: active = inhibition above about 80%; inactive = the rest.
# How the values were obtained:
# [1] = liver-stage malaria parasite load reduction – cell-based, known kinase inhibitor set, luminescence, hepatoma host viability (AID 624392; call rule not given here;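 also: infected cells incubated roughly two days before readout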); settings: Plasmodium liver stage in hepatoma cells, luciferase luminescence, concentration not given here; liver cell % of control: measured here: host liver cell viability; parasite % of control: stronger effect = lower value
# [2] = growth inhibition, single agents and combos, LFS_MB_2R, cell-based, cisplatin combos, synergistic combos for chromothripsis tumors (AID 1671457); settings: LFS_MB_2R medulloblastoma cells, stronger effect = higher value;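 also: cells exposed to compound for four days before readout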
# [3] = UWB1.289_BRCA1 ovarian cancer growth, cell-based, BGB or cisplatin combinations (AID 1671459); settings: UWB1.289 BRCA1 ovarian carcinoma, drug combinations, stronger effect = higher value
# [4] = drug combination toxicity in non-malignant astrocytes – cell-based, BGB or cisplatin IC20 combos, cytotoxicity control for chromothriptic childhood tumor combination screen (AID 1671460); settings: Human astrocytes, viability inhibition, drug combinations, at 0.5 µM, stronger effect = higher value;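 also: cells exposed to compounds for 96 hours before viability readout; 0% = vehicle and 100% = killing control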
# [5] = compounds altering HSF1 focus formation in cells – imaging, Selleck Cancer Library (AID 1347162; in the data active = plate-normalised HSF1 focus index below about 0.46); settings: human cells, HSF1 nuclear foci imaging, at 10 µM; SSMD: measured here: HSF1 foci SSMD mean; cell count: measured here: cell number; plate-normalised HSF1 focus index: stronger effect = lower value
# [6] = blockers of cellular phospholipid synthesis – cell-based, LOPAC library, screen 4, primary screen (AID 1347384; call rule not given here); settings: animal cells, phospholipid biosynthesis inhibition screen; at 10 µM
# [7] = compounds altering viability of human ES cells (AID 493140; call rule not given here;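 also: cells exposed to compounds for four days before counting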); settings: human embryonic stem cell survival screen; stronger effect = higher value
# [8] = P. berghei load reduction in hepatocytes – cell-based, HepG2, luciferase luminescence, HepG2 viability, primary screen (AID 624349; in the data active = parasite load remaining mostly below about 12%, no sharp cut-off; inactive = mostly above about 10%;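 also: 100% = mean of DMSO negative control wells on the same plate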); settings: P. berghei liver stage in HepG2, luciferase luminescence, concentration not given here; parasite load remaining: stronger effect = lower value; viability: measured here: HepG2 viability without parasites
# [9] = compounds altering circadian rhythm period length – cell-based, LOPAC library, luminescence reporter (AID 2774; call rule not given here;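 also: values are relative to mean of DMSO wells on each plate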); settings: circadian reporter cells, at 7 µM, actives lie on both sides
# [10] = tested on: Hepatitis C virus NS3 helicase; experiment: blockers of NS3h binding to ssDNA – biochemical, fluorescence polarization, LOPAC1280 library, primary screen (AID 687035; in the data active = inhibition above about 37%); settings: Purified HCV NS3 helicase, Cy5-dT15 ssDNA binding fluorescence polarization; stronger effect = higher value; concentration not given here
# [11] = compounds altering Cy5-DNA-NS3h complex signal – biochemical, LOPAC1280, artefact control for HCV NS3 helicase inhibitor project (AID 687037; call rule not given here); settings: Cy5-DNA-NS3h complex fluorescence interference counterscreen
# [12] = galactose survival enhancers in mitochondrial complex I cybrids – cell-based, galactose medium, ATP luminescence, primary screen (AID 1645843;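 active = z-score of at least 1.8 in each of two replicates, scored against plate mean and spread of sample wells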;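 also: positive z means more ATP and so rescue of galactose-driven cybrid death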); settings: complex I mutant cybrid cells, 72 h, stronger effect = higher value
# [13] = measured here: combination with cisplatin, at 0.5 µM
# [14] = measured here: combination with cisplatin, at 5 µM
# [15] = BGB combination, concentration series, at 5 µM
# [16] = cisplatin combination, concentration series, at 5 µM
# [17] = measured here: combo with BGB IC20
# [18] = measured here: combo with cisplatin IC20
smiles,measurement,setting,value
CCN1CCN(Cc2ccc(NC(=O)c3ccc(C)c(NC(=O)c4cncc(-c5cccs5)c4)c3)cc2C(F)(F)F)CC1,liver cell % of control,[1],83.9%
same,parasite % of control,[1],74.7% (inactive)
CC(=O)Nc1ccc(C(=O)Nc2ccccc2N)cc1,inhibition,[2]; at 0.5 µM,-12.7% (inactive)
same,inhibition,[2]; [13],-6.43%
same,inhibition,[2]; [14],50.6%
same,inhibition,[3]; [15],68.5%
same,inhibition,[3]; at 0.5 µM,-2% (inactive)
same,inhibition,[3]; [16],75.2%
same,inhibition,[4],17% (inactive)
same,inhibition,[4]; [17],9.55%
same,inhibition,[4]; [18],26.2%
NC1CCC(N[C@@H]2C[C@H]2c2ccccc2)CC1 (some centres undefined),inhibition,[2]; at 0.5 µM,-35.8% (inactive)
same,inhibition,[2]; [13],-40%
same,inhibition,[2]; [14],-27.2%
same,inhibition,[3]; [15],-9.67%
same,inhibition,[3]; at 0.5 µM,0.86% (inactive)
same,inhibition,[3]; [16],21.2%
same,inhibition,[4],11.2% (inactive)
same,inhibition,[4]; [17],8.8%
same,inhibition,[4]; [18],10.6%
Cc1nnc(C(C)C)n1C1CC2CCC(C1)N2CC[C@H](NC(=O)C1CCC(F)(F)CC1)c1ccccc1 (some centres undefined),SSMD,[5],0.747
same,cell count,[5],6250
same,plate-normalised HSF1 focus index,[5],1.04 (inactive)
same,outcome,[6],inactive
COc1ccc(S(=O)(=O)N(CCO)c2ccccc2CN(C)C/C=C/c2ccc(Cl)cc2)cc1,survival,[7],106 (inactive)
same,parasite load remaining,[8],32.7% (inactive)
same,viability,[8],64.7%
CN(C)C/C=C/C(=O)Nc1ccc(C(=O)Nc2cccc(Nc3ncc(Cl)c(-c4c[nH]c5ccccc45)n3)c2)cc1,inhibition,[2]; at 0.5 µM,75.5% (inactive)
same,inhibition,[2]; [13],68.1%
same,inhibition,[2]; [14],91.1%
same,inhibition,[3]; [15],79.9%
same,inhibition,[3]; at 0.5 µM,84.7% (active)
same,inhibition,[3]; [16],86.1%
same,inhibition,[4],87.2% (active)
same,inhibition,[4]; [17],86.5%
same,inhibition,[4]; [18],83.8%
C=C1[C@H](CO)[C@@H](O)C[C@@H]1n1cnc2c(=O)[nH]c(N)nc21,inhibition,[2]; at 0.5 µM,-6.88% (inactive)
same,inhibition,[2]; [13],-11.9%
same,inhibition,[2]; [14],-13.1%
same,inhibition,[3]; [15],-20.8%
same,inhibition,[3]; at 0.5 µM,-14% (inactive)
same,inhibition,[3]; [16],-7.68%
same,inhibition,[4],-13.6% (inactive)
same,inhibition,[4]; [17],-16.4%
same,inhibition,[4]; [18],-16.1%
CCCc1c(OCCCOc2ccc(OCC(=O)O)cc2)ccc(C(C)=O)c1O,period change,[9],-0.235 h (inactive)
same,inhibition,[10],-1% (inactive)
same,fluorescence ratio (interference),[11],1 (inactive)
same,outcome,[6],inactive
same,z-score,[12],1.51 (inactive)
CN(CCOc1ccc(C[C@H](Nc2ccccc2C(=O)c2ccccc2)C(=O)O)cc1)c1ccccn1,period change,[9],0.085 h (inactive)
c1ccc2c(-c3cnn4cc(-c5ccc(N6CCNCC6)cc5)cnc34)ccnc2c1,SSMD,[5],-18.9
same,cell count,[5],2900
same,plate-normalised HSF1 focus index,[5],0.0271 (active)
N=C1CCCN1Cc1[nH]c(=O)[nH]c(=O)c1Cl,inhibition,[2]; at 0.5 µM,-11.5% (inactive)
same,inhibition,[2]; [13],-21.1%
same,inhibition,[2]; [14],-54.2%
same,inhibition,[3]; [15],3.78%
same,inhibition,[3]; at 0.5 µM,4.18% (inactive)
same,inhibition,[3]; [16],25.3%
same,inhibition,[4],0.72% (inactive)
same,inhibition,[4]; [17],12.6%
same,inhibition,[4]; [18],-10.8%
CC(=O)[C@]1(N)Cc2c(O)c3c(c(O)c2[C@@H](O[C@H]2C[C@H](O)[C@H](O)CO2)C1)C(=O)c1ccccc1C3=O,inhibition,[2]; at 0.5 µM,-4.05% (inactive)
same,inhibition,[2]; [13],-9.33%
same,inhibition,[2]; [14],67%
same,inhibition,[3]; [15],117%
same,inhibition,[3]; at 0.5 µM,13% (inactive)
same,inhibition,[3]; [16],128%
same,inhibition,[4],25.7% (inactive)
same,inhibition,[4]; [17],27.9%
same,inhibition,[4]; [18],27.1%
CN(NC(=O)CC(=O)NN(C)C(=S)c1ccccc1)C(=S)c1ccccc1,SSMD,[5],2.56
same,cell count,[5],6990
same,plate-normalised HSF1 focus index,[5],1.13 (inactive)
COc1ccc(C(=O)C2CCN(CC(=O)N(Cc3nc4c(c(=O)[nH]3)COCC4)CC3CC3)CC2)cc1,inhibition,[2]; at 0.5 µM,-24% (inactive)
same,inhibition,[2]; [13],-29.2%
same,inhibition,[2]; [14],-37.9%
same,inhibition,[3]; [15],1.7%
same,inhibition,[3]; at 0.5 µM,-0.47% (inactive)
same,inhibition,[3]; [16],18.5%
same,inhibition,[4],48.9% (inactive)
same,inhibition,[4]; [17],45.3%
same,inhibition,[4]; [18],49.7%
COc1cc(Nc2ncc(F)c(Nc3ccc4c(n3)NC(=O)C(C)(C)O4)n2)cc(OC)c1OC,SSMD,[5],2.8
same,cell count,[5],7530
same,plate-normalised HSF1 focus index,[5],1.18 (inactive)
O=C(NOCC(O)CO)c1ccc(F)c(F)c1Nc1ccc(I)cc1F (centres undefined),liver cell % of control,[1],81.2% and 75.1% and 63.7%
same,parasite % of control,[1],153% (inactive) and 268% (inactive) and 132% (inactive)
